Screens deposited in PubChem by National Center for Advancing Translational Sciences (NCATS).
In the library only some 2.8% were active in any assay of this set; here they are far more common.
POLI inh: blocks human DNA polymerase iota activity. Pol iota fluorescent replication assay, 10 min. Q9UNA4. AID 588590. Potency, µM (doses to about 115 µM), inactives show at the highest dose activity, negative = inhibition, most hits filed as inhibitors. 390,000 compounds, 1% hits; note: potency is the fitted concentration of half-maximal effect
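Pol iota at 10 nM preincubated 15 min with compounds at room temperature; reaction started with fluorescent substrate, 50 nM final. Fluorescence read kinetically at 0 and 10 min; buffer-only wells as negative control.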
PI5P4Ka inh: PI5P4K alpha (human) kinase inhibition | 330,000 compounds, 1.2% hits | AID 652105 | max response, % | PI5P4Kalpha enzyme, ADP-Glo luminescence, 60 min; stronger effect = lower value; active = max response of -50% or lower; inconclusive = between -30% and -50%; inactive = -30% or higher; note: value at the top dose of about 77 µM; % is set by controls: 0 for no effect and ±100 for the full control effect
Target sequence (P48426 whole entry, looked up): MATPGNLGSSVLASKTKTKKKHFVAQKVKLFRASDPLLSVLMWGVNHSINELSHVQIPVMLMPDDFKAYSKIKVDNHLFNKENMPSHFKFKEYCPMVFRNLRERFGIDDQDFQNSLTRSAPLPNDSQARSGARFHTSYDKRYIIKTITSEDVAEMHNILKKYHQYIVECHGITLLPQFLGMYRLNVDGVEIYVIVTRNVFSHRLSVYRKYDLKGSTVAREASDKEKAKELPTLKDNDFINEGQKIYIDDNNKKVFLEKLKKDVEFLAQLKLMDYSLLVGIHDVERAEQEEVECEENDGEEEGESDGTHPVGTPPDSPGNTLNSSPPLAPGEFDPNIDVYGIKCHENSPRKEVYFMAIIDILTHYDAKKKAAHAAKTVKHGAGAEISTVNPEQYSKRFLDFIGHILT
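ADP-Glo luminescence end-point after a 60 min room-temperature kinase reaction. PI5P4Kalpha and substrate in HEPES pH 7.4 buffer with EGTA, 0.1% CHAPS and 5% DMSO; ATP at 5 microM final.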
POLH inh: inhibitors of human DNA polymerase eta. recombinant Pol eta, fluorescent DNA replication assay. Potency, µM (top dose mostly 114 µM), without a hit: top-dose activity change, negative = inhibition, actives largely listed as inhibitors. 390,000 compounds, 1.2% hits. AID 588591; note: potency is the fitted concentration of half-maximal effect; % is set by controls: 0 for no effect and ±100 for the full control effect
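Pol eta at 10 nM preincubated with compounds 15 min at room temperature; reaction started with fluorescent substrate (50 nM final) and read kinetically at 0 and 10 min.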
Pol kappa inh: inhibitors of human DNA polymerase kappa. Q9UBT6. purified Pol kappa, fluorescent DNA synthesis assay, 10 min. Potency, µM (titrated, usually from 107 µM), for inactives: at the highest dose activity, negative = inhibition, hits mostly inhibitors. 400,000 compounds, 0.53% hits; note: potency is the fitted concentration of half-maximal effect; % is set by controls: 0 for no effect and ±100 for the full control effect
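Enzyme at 10 nM met test compounds for 15 min at room temperature. Substrate addition (50 nM final) began the reaction, which was monitored by fluorescence at 0 and 10 min.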
WRN inhibitor: inhibitors of human WRN helicase; Potency, µM (series often up to 114 µM), for the others: at the top dose activity change, negative = inhibition, most hits filed as inhibitors; 360,000 compounds, 0.46% hits; Q14191; WRN helicase unwinding, fluorescent forked duplex, kinetic; note: potency is the fitted concentration of half-maximal effect; % is set by controls: 0 for no effect and ±100 for the full control effect; nearly all actives have a fitted effect of over 55% in size
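Screening of the MLSMR collection measured strand separation of a quenched forked DNA duplex (100 nM) by 20 nM WRN with 2 mM ATP, all final. Compounds were preincubated with enzyme 15 min at room temperature.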
Pol beta inh: inhibitors of human DNA polymerase beta | 340,000 compounds, 1.3% hits | AID 485314 | P06746 | Potency, µM (series often up to 114 µM), for inactives: top-dose activity change, negative = inhibition, usual class: inhibitors | Pol beta primer extension/strand displacement, fluorescence kinetic; note: potency is the fitted concentration of half-maximal effect; % is set by controls: 0 for no effect and ±100 for the full control effect
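Enzyme-only controls used 10 nM Pol beta; buffer lacking enzyme served as negative control. Compound preincubated 15 min, then 50 nM substrate added; 0 and 10 min reads at room temperature.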
An asterisk follows results filed as active; u = inconclusive; x = no result shown; ! = not active in a repeat; [ ] = another dose, or the depositor's remark. Unless noted, calls come from the whole dose curve; as a rule, active = well fitted curve in the direction sought with a large enough effect; inconclusive = small, poorly fitted or top-dose-only effect, or another doubt; inactive = no such curve, though single readings can be large; an effect the other way counts as inactive or inconclusive.

SMILES	POLI inh	PI5P4Ka inh	POLH inh	Pol kappa inh	WRN inhibitor	Pol beta inh
Cc1nn(-c2ccccc2)c(Cl)c1/C=C1\SC(=S)N(CCCCCC(=O)O)C1=O	-18%	2	25µM*	-7%	-23%	27%
COc1cccc2sc(N3CCN(C(=O)CCS(=O)(=O)c4ccc(F)cc4)CC3)nc12	7%	x	-4%	-7%[60.1 µM]	x	u
COC(=O)c1sc(-c2ccc(Cl)cc2)cc1NC(=O)c1ccccc1C(=O)O	33%	u	u	-21%	-31%	u
CCCn1c(=S)[nH]c2sc3c(c2c1=O)CCCC3	11%	-13	7%	-14%	-26%	10%
Cc1ccc(NC(=O)Cn2c(=O)oc3ccccc32)cc1	141%	-3	-14%	-16%	7%	25%
O=C(CCCN1C(=O)/C(=C/c2ccc3c(c2)OCO3)SC1=S)Nc1cccc(C(=O)O)c1	-22%	-14	u	-9%	-3%[11.6 µM]	20%
N#Cc1c(-c2ccco2)cc(-c2ccccn2)nc1N	u	-67*	u	-32%	-43%	u
CC(/C=N/n1c(-c2ccco2)n[nH]c1=S)=C\c1ccco1	u	-28	u	-6%	-25%	28µM*
CCCOc1ccc(-c2nonc2NC(=O)c2oc3ccc(C)cc3c2C)cc1OCCC	-6%	x	0%	u	x	14%
CCOc1ccc(CNC(=O)c2cc3c(=O)n(Cc4cccs4)ccc3nc2C)cc1	u	x	16%	12%	x	13µM*
Cc1ccc(NC(=O)Cn2c(O)c(N=NC(=O)c3cc4ccccc4cc3O)c3ccccc32)cc1	u	u	u	-29%	-20%	u
NC(=O)/C(=N\OC(=O)c1ccco1)c1nc(-c2ccc(Br)cc2)cs1	8%	-69*	-2%	-17%	-32%	-19%
Cc1c(C(=O)OCC2CCCO2)[nH]c2c1C(=O)CC(c1ccco1)C2 (centres undefined)	u	-76*	3.2µM*	28µM*	40µM*	10µM*
COc1cccc(CSc2nc3n(n2)C(c2ccccc2C)C(C(=O)Nc2ccccc2OC)=C(C)N3)c1 (centres undefined)	-6%	x	-5%	-11%[60.1 µM]	x	-22%
O=C(Nc1nccs1)[C@@H]1CC=C[C@@H]2CCN(C3CCCCC3)C(=O)[C@@H]21	5%	x	x	13%	x	x
CC1Cc2cc(S(=O)(=O)CCC(=O)NCc3ccccc3Cl)ccc2N1C(=O)C1CC1 (centres undefined)	10%	x	2%	7%	x	90%
COc1ccc(N(C(=O)Cc2cccs2)C2C=CS(=O)(=O)C2)cc1 (centres undefined)	u	u	u	-32%	u	16µM*
O=C(N/N=C/c1ccc([N+](=O)[O-])o1)c1cc(-c2ccc(-c3ccccc3)cc2)nc2ccccc12	u	u	-31%	-31%	-7%[57.1 µM]	20µM*
O=c1cc(-c2ccncc2)oc2c1ccc1ccccc12	56%	8	-5%	-6%	3%[11.6 µM]	u
CCOc1ccc(CN2CCN(c3ncnc4scc(-c5ccccc5)c34)CC2)cc1	121%	4	-18%	1%	9%	7%
COc1cc2c(cc1OC)C1C(=O)c3c(cc4c(c3O)C=CC(C)(C)O4)OC1CO2 (centres undefined)	x	x	x	-12%[60.1 µM]	x	x
O=C(N/N=C/c1ccc(OC(=O)c2cccs2)cc1)c1ccc(F)cc1	9%	-1	u	-17%	-7%	18µM*
CCCCN(CC)C(=O)C1CCCN(c2ncnc3c2nc2n3CCCCC2)C1 (centres undefined)	6%	x	0%	-5%	x	9%
CCc1ccccc1NS(=O)(=O)c1ccc2[nH]cc(C(=O)N3CCCCC3)c(=O)c2c1	u	x	9%	-10%	x	22µM*
CCC(=O)OC1(C)C(=O)C=C2C=C(c3ccsc3)OC=C2C1=O (centres undefined)	18µM*	-73*	50µM*	50µM*	u	50µM*
SMILES	POLI inh	PI5P4Ka inh	POLH inh	Pol kappa inh	WRN inhibitor	Pol beta inh
Cc1nn2c(C)c(C(=O)NCc3ccco3)cnc2c1-c1ccccc1	-12%	x	-13%	0%	x	1%
N#C/C(C(=O)N1CCCCC1)=C1\Nc2ccccc2S1	9%	-14	-11%	-28%	-13%	28%
C[C@H](Cc1ccc(O)c(O)c1)[C@@H](C)Cc1ccc(O)c(O)c1	1.8µM*!	x	3.2µM*	1.7µM*	x	0.79µM*
COc1ccccc1N1CCN(C(=O)CSc2nc3ccccc3nc2Cc2ccccc2)CC1	1%	x	-29%	-6%[60.1 µM]	x	2%
COc1ccc(/C=C2\SC(=Nc3ccccc3OC)NC2=O)cc1	u	2	79µM*	2%	-10%	5%
COc1ccccc1/C=C/c1ccnc2ccccc12	11%	x	x	-3%	x	x
C=CCc1cccc(/C=C/c2cc(=O)c3ccccc3[nH]2)c1O	u	-3	u	-15%	-2%[11.6 µM]	40µM*
Fc1cccc(CSc2nc3ncccc3[nH]2)c1	5%	-11	1%	-3%	3%	-1%
CC(C)(C)c1ccc(C(=O)NCC(c2ccco2)S(=O)(=O)c2ccccc2)cc1 (centres undefined)	24%	x	-28%	-11%[60.1 µM]	x	3%
CCC(=O)Nc1cc2c(cc1C(=O)c1ccccc1)OCCO2	11%	-5	-8%	-7%	-11%	79µM*
COc1ccccc1NC(=O)C1=C(C)Nc2nc(SCC(=O)c3ccc(C)cc3)nn2C1c1ccc(F)cc1 (centres undefined)	13%	x	-10%	3%[60.1 µM]	x	0%
CCCn1c(C)nc2c(c1=O)c1nc3ccccc3nc1n2CCC1=CCCCC1	8%	12	-16%	-2%	-10%	1%
CC(=O)c1ccc(NC(=O)Cn2ncc3c(C)n(Cc4ccc(F)cc4)c(C)c3c2=O)cc1	10%	x	-4%	-26%	x	-1%
CC1=C(C(=O)OC(C)C)[C@@H](c2ccc(C)o2)NC(=O)N1	-22%	-9	1.1µM*	-6%	u	13%
CN(CC(=O)Nc1ccccc1C(F)(F)F)C(=O)CCc1nc2sc3c(c2c(=O)[nH]1)CCCC3	u	-22	45µM*	-9%	7%[11.6 µM]	u
CCc1cccc(NC(=O)CN(C)S(=O)(=O)c2ccc3c(c2)CCCN3C(C)=O)c1	7%	x	-23%	-5%[60.1 µM]	x	-21%
CC(C(=O)Nc1ccc([N+](=O)[O-])cc1Cl)N1CCN(S(=O)(=O)c2cccs2)CC1 (centres undefined)	14%	4	-2%	-11%	-16%	x
Cc1csc(NC(=O)CSc2nc3[nH]c(=O)cc(O)c3s2)n1	8%	-13	28µM*	-14%	-5%	x
CCCCN1C(=O)/C(=C/C=C2\Oc3ccccc3N2CC)SC1=S	u	1	u	5%	50µM*	-5%
CCCC(=O)Oc1c(Sc2ccc(Cl)cc2)c(C)nn1-c1ccccc1	25µM*	x	-8%	1%	x	14%
